# This is part of a sample that, as a whole, favours compounds with a hit. Of some 79,000 tested, about 15% had one in any assay. A number with no mark means an inactive call. Active and inactive are the calls of the source. No stated cut-off is given here; in the data, active means growth inhibition above about 70%; inactive means the rest.
# What was measured:
# [1] = NCI Yeast Anticancer Drug Screen. Data for the rad52 strain (AID 147);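 further: 0% = growth of vehicle-treated control cultures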; conditions: S. cerevisiae rad52 mutant growth inhibition, hits give high values
# Summary of the method: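 DNA repair-defective yeast; compound exposure; growth scored against vehicle controls.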
# [2] = NCI Yeast Anticancer Drug Screen. Data for the wt1 strain (AID 149);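 further: 0% = growth of vehicle-treated wt1 cultures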; conditions: S. cerevisiae wt1 strain (SPY 50644) growth inhibition, hits give high values
# Summary of the method: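 wt1 yeast, compound-treated; % growth inhibition vs vehicle control.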
# [3] = NCI Yeast Anticancer Drug Screen. Data for the rad50EPP+ strain (AID 151);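 further: 0% = growth of vehicle-treated control cultures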; conditions: S. cerevisiae rad50 mutant strain, hits give high values
# Summary of the method: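 rad50EPP+ yeast treated with test compounds. Readout: growth vs vehicle control.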
# [4] = NCI Yeast Anticancer Drug Screen. Data for the mgt1 strain (AID 153); conditions: S. cerevisiae mgt1 mutant growth inhibition, hits give high values
# Summary of the method: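 Growth inhibition relative to vehicle controls was scored for the mgt1 yeast strain after compound exposure.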
# [5] = NCI Yeast Anticancer Drug Screen. Data for the rad50 strain (AID 155);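 further: 0% = growth of vehicle-only cultures of the same strain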; conditions: S. cerevisiae rad50 strain growth inhibition, hits give high values
# Summary of the method: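 Genetically altered yeast (DNA repair pathway); compound treatment; growth inhibition vs vehicle ctrl.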
# [6] = NCI Yeast Anticancer Drug Screen. Data for the mec2-1 strain (AID 157); conditions: S. cerevisiae mec2-1 strain, hits give high values
# Summary of the method: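 Growth inhibition is read against vehicle-treated controls after compound exposure of the mec2-1 yeast strain, which is defective in DNA damage repair or cell cycle control.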
# [7] = NCI Yeast Anticancer Drug Screen. Data for the rad14 strain (AID 159);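 further: 0% = growth of vehicle-treated control cultures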; conditions: S. cerevisiae rad14 strain growth inhibition, hits give high values
# Summary of the method: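 Test compounds were applied to a repair-deficient yeast strain. Its growth was then compared with that of cultures given vehicle alone, and inhibition was expressed relative to those controls.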
# [8] = NCI Yeast Anticancer Drug Screen. Data for the sgs1 mgt1 strain (AID 161);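 further: 0% = growth of cultures given vehicle only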; conditions: S. cerevisiae sgs1 mgt1 strain, hits give high values
# Summary of the method: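 This yeast growth screen uses a strain with defined DNA-repair lesions; compound-treated growth is compared with vehicle-treated growth.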
# [9] = NCI Yeast Anticancer Drug Screen. Data for the CLN2oe strain (AID 163);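 further: 0% = growth of vehicle-only control cultures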; conditions: S. cerevisiae CLN2oe strain, hits give high values
# Summary of the method: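 Compound-treated yeast; growth vs vehicle ctrl = % inhibition. Genetically altered strain (cell-cycle control).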
# [10] = NCI Yeast Anticancer Drug Screen. Data for the cln2 rad14 strain (AID 165);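 further: 0% = growth equal to vehicle treated cultures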; conditions: S. cerevisiae cln2 rad14 strain, hits give high values
# Summary of the method: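 Growth inhibition, relative to vehicle-treated controls, is the read-out. The test organism is a yeast strain with defined genetic alterations, cln2 rad14.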
# [11] = NCI Yeast Anticancer Drug Screen. Data for the bub3 strain (AID 167); conditions: S. cerevisiae bub3 mutant strain, hits give high values
# Summary of the method: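 Yeast carrying a defined mutation is treated with each compound, and growth is compared with that of vehicle-exposed cells to give inhibition.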
# [12] = NCI Yeast Anticancer Drug Screen. Data for the wt2 strain (AID 169);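 further: 0% = growth of vehicle-treated yeast cultures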; conditions: S. cerevisiae wt2 strain growth inhibition, hits give high values
# Summary of the method: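 Compound exposure of yeast; growth compared with vehicle controls; inhibition reported.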
# [13] = NCI Yeast Anticancer Drug Screen. Data for the mlh1 strain (AID 171);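 further: 0% = growth of vehicle-treated control cultures of the same strain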; conditions: S. cerevisiae mlh1 strain growth inhibition, hits give high values
# Summary of the method: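 Compounds are applied to a genetically altered yeast strain, and its growth is compared with that of vehicle-treated cultures to give percent inhibition.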
# [14] = NCI Yeast Anticancer Drug Screen. Data for the sgs1 strain (AID 173);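 further: 0% = growth of vehicle-only control cultures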; conditions: S. cerevisiae sgs1 mutant, hits give high values
# Summary of the method: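 Compounds applied to genetically altered yeast; growth compared with vehicle-treated cultures to give % inhibition.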
# [15] = NCI Yeast Anticancer Drug Screen. Data for the mlh1 rad18 strain (AID 175); conditions: S. cerevisiae mlh1 rad18 strain growth inhibition, hits give high values
# Summary of the method: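 Cells of a genetically altered yeast strain, deficient in DNA damage repair, were treated with compound. Their growth was then compared with that of vehicle-treated cultures to give inhibition.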
# [16] = at 5.0 µM (retest, dose inferred, filed as 0.5)
# [17] = at 50.0 µM (retest, dose inferred, filed as 5.0)
structure (smiles),measurement,setting,value
COc1ccc(/C=C/c2sc3ccccc3[n+]2CCCCI)cc1OC,growth inhibition,[1]; at 1.2 µM,-8%
same,growth inhibition,[1]; at 3.7 µM,1%
same,growth inhibition,[1]; at 11.0 µM,-2%
same,growth inhibition,[1]; at 33.0 µM,55%
same,growth inhibition,[1]; at 100.0 µM,94% (active)
same,growth inhibition,[2]; at 1.2 µM,-84%
same,growth inhibition,[2]; at 3.7 µM,-3%
same,growth inhibition,[2]; at 11.0 µM,-6%
same,growth inhibition,[2]; at 33.0 µM,33%
same,growth inhibition,[2]; at 100.0 µM,89% (active)
same,growth inhibition,[3]; at 1.2 µM,-5%
same,growth inhibition,[3]; at 3.7 µM,-2%
same,growth inhibition,[3]; at 11.0 µM,-4%
same,growth inhibition,[3]; at 33.0 µM,0%
same,growth inhibition,[3]; at 100.0 µM,-3%
same,growth inhibition,[4]; at 1.2 µM,0%
same,growth inhibition,[4]; at 3.7 µM,-1%
same,growth inhibition,[4]; at 11.0 µM,-4%
same,growth inhibition,[4]; at 33.0 µM,76% (active)
same,growth inhibition,[4]; at 100.0 µM,98% (active)
same,growth inhibition,[5]; at 1.2 µM,-2%
same,growth inhibition,[5]; at 3.7 µM,-3%
same,growth inhibition,[5]; [16],-11%
same,growth inhibition,[5]; at 11.0 µM,-7%
same,growth inhibition,[5]; at 33.0 µM,48%
same,growth inhibition,[5]; [17],20%
same,growth inhibition,[5]; at 50.0 µM,74.9% (active)
same,growth inhibition,[5]; at 100.0 µM,93% (active)
same,growth inhibition,[6]; at 1.2 µM,-6%
same,growth inhibition,[6]; at 3.7 µM,-6%
same,growth inhibition,[6]; [16],-16%
same,growth inhibition,[6]; at 11.0 µM,-11%
same,growth inhibition,[6]; at 33.0 µM,64%
same,growth inhibition,[6]; [17],56%
same,growth inhibition,[6]; at 50.0 µM,81.4% (active)
same,growth inhibition,[6]; at 100.0 µM,95% (active)
same,growth inhibition,[7]; at 1.2 µM,-2%
same,growth inhibition,[7]; at 3.7 µM,-3%
same,growth inhibition,[7]; at 11.0 µM,-7%
same,growth inhibition,[7]; at 33.0 µM,84% (active)
same,growth inhibition,[7]; at 100.0 µM,98% (active)
same,growth inhibition,[8]; [16],-9%
same,growth inhibition,[8]; [17],29%
same,growth inhibition,[8]; at 50.0 µM,95.2% (active)
same,growth inhibition,[9]; at 1.2 µM,-7%
same,growth inhibition,[9]; at 3.7 µM,-7%
same,growth inhibition,[9]; at 11.0 µM,-8%
same,growth inhibition,[9]; at 33.0 µM,-10%
same,growth inhibition,[9]; at 100.0 µM,68%
same,growth inhibition,[10]; [16],36%
same,growth inhibition,[10]; [17],54%
same,growth inhibition,[10]; at 50.0 µM,29.6%
same,growth inhibition,[11]; at 1.2 µM,-4%
same,growth inhibition,[11]; at 3.7 µM,-8%
same,growth inhibition,[11]; [16],0%
same,growth inhibition,[11]; at 11.0 µM,-2%
same,growth inhibition,[11]; at 33.0 µM,1%
same,growth inhibition,[11]; [17],97% (active)
same,growth inhibition,[11]; at 50.0 µM,91.8% (active)
same,growth inhibition,[11]; at 100.0 µM,85% (active)
same,growth inhibition,[12]; at 1.2 µM,-3%
same,growth inhibition,[12]; at 3.7 µM,-3%
same,growth inhibition,[12]; at 11.0 µM,-6%
same,growth inhibition,[12]; at 33.0 µM,26%
same,growth inhibition,[12]; at 100.0 µM,97% (active)
same,growth inhibition,[13]; at 1.2 µM,-2%
same,growth inhibition,[13]; at 3.7 µM,-4%
same,growth inhibition,[13]; at 11.0 µM,-6%
same,growth inhibition,[13]; at 33.0 µM,66%
same,growth inhibition,[13]; at 100.0 µM,97% (active)
same,growth inhibition,[14]; at 1.2 µM,1%
same,growth inhibition,[14]; at 3.7 µM,4%
same,growth inhibition,[14]; at 11.0 µM,-2%
same,growth inhibition,[14]; at 33.0 µM,84% (active)
same,growth inhibition,[14]; at 100.0 µM,97% (active)
same,growth inhibition,[15]; [16],-9%
same,growth inhibition,[15]; [17],46%
same,growth inhibition,[15]; at 50.0 µM,95.6% (active)
CCOC1(c2cccc([N+](=O)[O-])c2)c2ccccc2Oc2ccccc21,growth inhibition,[1]; at 1.2 µM,0%
same,growth inhibition,[1]; at 3.7 µM,2%
same,growth inhibition,[1]; at 11.0 µM,4%
same,growth inhibition,[1]; at 33.0 µM,10%
same,growth inhibition,[1]; at 100.0 µM,19%
same,growth inhibition,[2]; at 1.2 µM,2%
same,growth inhibition,[2]; at 3.7 µM,1%
same,growth inhibition,[2]; at 11.0 µM,4%
same,growth inhibition,[2]; at 33.0 µM,2%
same,growth inhibition,[2]; at 100.0 µM,3%
same,growth inhibition,[3]; at 1.2 µM,3%
same,growth inhibition,[3]; at 3.7 µM,2%
same,growth inhibition,[3]; at 11.0 µM,11%
same,growth inhibition,[3]; at 33.0 µM,24%
same,growth inhibition,[3]; at 100.0 µM,19%
same,growth inhibition,[4]; at 1.2 µM,0%
same,growth inhibition,[4]; at 3.7 µM,-2%
same,growth inhibition,[4]; at 11.0 µM,0%
same,growth inhibition,[4]; at 33.0 µM,15%
same,growth inhibition,[4]; at 100.0 µM,0%
same,growth inhibition,[5]; at 1.2 µM,1%
same,growth inhibition,[5]; at 3.7 µM,0%
same,growth inhibition,[5]; [16],41%
same,growth inhibition,[5]; at 11.0 µM,4%
same,growth inhibition,[5]; at 33.0 µM,7%
same,growth inhibition,[5]; [17],69%
same,growth inhibition,[5]; at 50.0 µM,51.8%
same,growth inhibition,[5]; at 100.0 µM,9%
same,growth inhibition,[6]; at 1.2 µM,-3%
same,growth inhibition,[6]; at 3.7 µM,2%
same,growth inhibition,[6]; [16],3%
same,growth inhibition,[6]; at 11.0 µM,0%
same,growth inhibition,[6]; at 33.0 µM,7%
same,growth inhibition,[6]; [17],23%
same,growth inhibition,[6]; at 50.0 µM,26.4%
same,growth inhibition,[6]; at 100.0 µM,13%
same,growth inhibition,[7]; at 1.2 µM,0%
same,growth inhibition,[7]; at 3.7 µM,2%
same,growth inhibition,[7]; at 11.0 µM,5%
same,growth inhibition,[7]; at 33.0 µM,7%
same,growth inhibition,[7]; at 100.0 µM,10%
same,growth inhibition,[8]; [16],26%
same,growth inhibition,[8]; [17],60%
same,growth inhibition,[8]; at 50.0 µM,57.6%
same,growth inhibition,[9]; at 1.2 µM,-6%
same,growth inhibition,[9]; at 3.7 µM,-1%
same,growth inhibition,[9]; at 11.0 µM,0%
same,growth inhibition,[9]; at 33.0 µM,-1%
same,growth inhibition,[9]; at 100.0 µM,2%
same,growth inhibition,[10]; [16],12%
same,growth inhibition,[10]; [17],30%
same,growth inhibition,[10]; at 50.0 µM,3.8%
same,growth inhibition,[11]; at 1.2 µM,-1%
same,growth inhibition,[11]; at 3.7 µM,-2%
same,growth inhibition,[11]; [16],32%
same,growth inhibition,[11]; at 11.0 µM,3%
same,growth inhibition,[11]; at 33.0 µM,1%
same,growth inhibition,[11]; [17],77% (active)
same,growth inhibition,[11]; at 50.0 µM,51.7%
same,growth inhibition,[11]; at 100.0 µM,1%
same,growth inhibition,[12]; at 1.2 µM,1%
same,growth inhibition,[12]; at 3.7 µM,-1%
same,growth inhibition,[12]; at 11.0 µM,1%
same,growth inhibition,[12]; at 33.0 µM,2%
same,growth inhibition,[12]; at 100.0 µM,4%
same,growth inhibition,[13]; at 1.2 µM,-2%
same,growth inhibition,[13]; at 3.7 µM,-2%
same,growth inhibition,[13]; at 11.0 µM,1%
same,growth inhibition,[13]; at 33.0 µM,3%
same,growth inhibition,[13]; at 100.0 µM,10%
same,growth inhibition,[14]; at 1.2 µM,-1%
same,growth inhibition,[14]; at 3.7 µM,1%
same,growth inhibition,[14]; at 11.0 µM,0%
same,growth inhibition,[14]; at 33.0 µM,6%
same,growth inhibition,[14]; at 100.0 µM,16%
same,growth inhibition,[15]; [16],57%
same,growth inhibition,[15]; [17],79% (active)
same,growth inhibition,[15]; at 50.0 µM,62%

# Source: PubChem BioAssay (NCI)
